Test results reported in the supplement of paper PMC11417369.
± gives the standard deviation of the averaged measurements. Over roughly 25,000 sequences, “ln(normalized median fluorescence intensity)” has its median near 8.9; the highest 2% begin near 10. The list comes from a sample in which the highest values are over-represented; it also holds similar and randomly drawn sequences.

system: PfAP2-LT AP2 domain (GST-tagged); assay: gcPBM binding intensity (ln(normalized median fluorescence intensity)); higher = stronger DNA binding
Outline: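 DNA-binding domains from P. falciparum, fused to GST and produced in E. coli, were put on an Agilent 4 × 180k double-stranded probe array for 1 h in 1× PBS holding 1% milk, 0.2 mg/ml BSA, 0.5% salmon testes DNA and 0.03% Triton X-100. Probes were primer-extended, 36 bp long and drawn from intergenic genomic regions, with negative controls included. After Alexa488 anti-GST antibody detection and a 488 nm scan, binding intensity was set as the highest Masliner-normalised natural-log median intensity across replicate spots of either probe orientation.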

Sequence	gcPBM binding intensity (ln)
AAGTAAAAAAATAGCACACACACAAAAACACAGACA [CACACA_site4839]	10.1
TAAAAAGGAAAACACACACACACATATATATATATA [CACACA_site3588]	10.2 ± 0.26
AAACAAAAAAAATAAGCACACATATATATATATATA [CACACA_site8173]	9.6 ± 0.57
ATAATACCCAAGCACACACACACACCGATATATATA [CACACA_site8344]	10.4 ± 0.2
TATGCTACATTATATGTACACACATATACATATATA [CACACA_site8199]	9.11 ± 0.42
AGGGACATATATATCACACACAAAAATTAGTCCCTT [CACACA_site2778]	9.39 ± 0.44
AATATATATATATATATATATTTTTGTTAGAATATG [XGTACX_negctrl_site58]	8.95 ± 0.32
CTCTTGTCATTTTGCACACACACATGGATAGGTTAT [CACACA_site5655]	9.81 ± 0.33
ATAAAATGAACAAACACACACACATATATATATATA [CACACA_site2402]	10.2 ± 0.13
CACCCCCACAGACACACACACACACCCACATATATA [CACACA_site365]	10.54 ± 0.035
ATTTAATAAAAAAAAAAAATATTGTAGAATATGATG [GTGCAC_negctrl_site195]	8.27 ± 0.52
TGTTTATTACTCAGGTGTACTCAATTTTTTTTTTTT [XGTACX_site3470]	8.72 ± 0.47
AATAAGTATACACATACACACACACCCAAAAAAAAA [CACACA_site8034]	10 ± 0.39
TATGAAATGCTCCAATCACACATGAATGTAATATAT [CACACA_site5458]	8.73 ± 0.35
CACAGACACGGACACACACACATATATAATATATAT [CACACA_site4495]	9.87 ± 0.42
CACCCACCCACATACACACACATACACATATATATA [CACACA_site1722]	10 ± 0.22
TTAACAAATAAACACACACACACACCCAAAAAAAAA [CACACA_site8068]	10.3 ± 0.2
AAAAAAAACGGACACACACACATACAAAATATATAT [CACACA_site4910]	9.99 ± 0.28
CATATACATACACATACACACATACAGACATACACA [CACACA_site6919]	9.63 ± 0.2
AAAAAAACATGAAACACACACAAATATATATATATA [CACACA_site1884]	9.53 ± 0.52
TGTGTCAAGTTTAATAAACGCATATAATATATATGA [CACACA_negctrl_site607]	8.59 ± 0.41
AAATTTGGCAAACACACACACACACCCACACCCACA [CACACA_site8095]	10.4 ± 0.19
AAAGTATTCTTTACACGTACATATATATAAATATAA [XGTACX_site7557]	8.59 ± 0.33
CAATTAAACAATTAAACATGCAAAATGATATAATAA [TGCATGCA_site240]	8.87 ± 0.49
GGATATATTATATGTACACACACATATAAGGGATTA [CACACA_site7884]	9.34 ± 0.31

Sequence	gcPBM binding intensity (ln)
TATTAATACGGACACACACACACACTAGATAAAATA [CACACA_site4295]	10.1 ± 0.11
TACATATATATATACACACATACATATATATACGCA [CACACA_site792]	9.11 ± 0.28
TAAGTATAAATATTTACACACATTTGTTTTTTTTTA [CACACA_site7731]	8.78 ± 0.4
GCTTATTAATATCATACACACATAGATATATTTATA [CACACA_site3104]	8.91 ± 0.39
AATATAAATAAAAACACACACAATGGTACCTATATA [CACACA_site7688]	9.3 ± 0.39
TATATATATATATATATATATATATATATATGTATA [TGCATGCA_negctrl_site17]	9.8 ± 0.38
ATATACAATACAAAAACACACACAAAAAAAGAAAAG [CACACA_site8668]	9.59 ± 0.4
TTAACAAAGAAACACACACACACACCCAAAAAAAAA [CACACA_site516]	10.2 ± 0.11
AAATTATGTGCCAATACACACACACCGATATATATA [CACACA_site8050]	9.92 ± 0.21
TTTATAAACAAATGAACACACAAACATATTTATATA [CACACA_site7478]	8.86 ± 0.42
AACACATACAGACACACACACAAAAAAAAAAAAAAA [CACACA_site6322]	9.58 ± 0.78
CATCACCTTTTTAAATGTACGCATAATACCAAAAAA [XGTACX_site1587]	8.6 ± 0.48
ATTTTAGAATAAATTTTTTACATTAAAAAACTATTT [CACACA_negctrl_site1414]	8.21 ± 0.54
ATAAATAAAATATGCACACAAATATAGGAAACAACA [CACACA_site2561]	9.38 ± 0.38
AAAAAAATTTGGCATACACACACACCCCCACCCACA [CACACA_site8094]	10.41 ± 0.05
TACTAAGAAGTATTTACACACCAACAAGGCGAAAAA [CACACA_site2944]	8.88 ± 0.44
AATAAATAAATACATCTCAGTATATAAACAAACAAA [CACACA_negctrl_site1604]	8.89 ± 0.51
TATATATATATATATTGTACACATACATGTAGTTTT [XGTACX_site4848]	9.48 ± 0.49
GTATATTTAAATAAAAGTACGTAAAGATATATTTAA [XGTACX_site8087]	8.86 ± 0.57
ACCATATAAATAAACACACACACACCGATATATATA [CACACA_site5310]	10.09 ± 0.085
TGTAATAAATAGTACACACACACATATTTATATATC [CACACA_site6770]	9.72 ± 0.23
AACATATTAATGTACACACACCCACGCACAAACAAA [CACACA_site7320]	9.765 ± 0.092
CAAAGGGAAATTAACACACACATATTTATATTTATA [CACACA_site7202]	9.2 ± 0.47
TGTATATATTTGTGCACACCAAAGTTTGATTTTATT [CACACA_site1860]	9.3 ± 0.42
TTCTTATATTGTACAGTACACACCTTTATAATGTTA [CACACA_site7953]	9.15 ± 0.49

Sequence	gcPBM binding intensity (ln)
AAATAAAATAAAACAACACACACGAATGTATAAATA [CACACA_site885]	9.45 ± 0.33
TCATATGTGAAACACACACACACACCCAAAAAAACA [CACACA_site3247]	10.06 ± 0.028
AGAATAAAAAGGAACACACACACACGCATATAAATA [CACACA_site7659]	10.1 ± 0.39
TGTAAATTTGGCATCACACATAAATAAACATATAAA [CACACA_site4497]	8.77 ± 0.45
GGACAACAAACAAACACACACAAAAAAAAAATAAAA [CACACA_site3791]	9.6 ± 0.71
TAAAATATAGAAAATTTTATTAAATATAAAAAAATA [CACACA_negctrl_site1441]	8.28 ± 0.47
TATATACAAAATGCCTGTACATATATATTTATTTAT [XGTACX_site761]	8.85 ± 0.35
TATTATATATATGGAAGTACAGGTATATCGTTTTTC [XGTACX_site3771]	8.73 ± 0.4
TAACATGATATATAATGTACATATAAGATATTTATA [XGTACX_site4383]	8.79 ± 0.45
TAAAAAGGAAGACACACACACACATATATAAATATA [CACACA_site7657]	10.2 ± 0.34
CACAGACACCCATACACACACATACCCATATATATA [CACACA_site5023]	9.56 ± 0.34
ATATATTTAAATAAAAGTACGTAAAGGTATATTTAA [XGTACX_site8088]	8.88 ± 0.44
TTATATTATATATATGTGCACATTTTTAAACTTGGA	8.77 ± 0.47
ATAATTAGGGTGTATTTCATTTCATTTCATTTTATT [CACACA_negctrl_site1418]	9.04 ± 0.4
AATGGGTAAACATACACACACACATATATATATATA [CACACA_site1991]	10.2 ± 0.11
ATCGTAGTATAATATGAACACACACCCACCCACAAA [CACACA_site8616]	9.71 ± 0.29
GATGGATTTATTTAAAGTACATATTTAAAAAACTGT [XGTACX_site7567]	8.51 ± 0.49
TTAATCATAAAAGTCACACATAATAAGAAAAAGCTT [CACACA_site4616]	8.78 ± 0.37
ACAAAAGGGGAATACACACACATATATATATATATA [CACACA_site2215]	10.33 ± 0.071
GTAATCCACAAACACACACACATACACATATATATA [CACACA_site2728]	9.98 ± 0.19
GGGTATATATTATTATGTACACATGTATAAAATAAG [XGTACX_site2633]	8.8 ± 0.52
TATATGTTATATTGGACACACACAATAAACATTATG [CACACA_site8480]	9.21 ± 0.38
CGAACAAACAAATAAACACACAAAAAAAAATATATA [CACACA_site1825]	9.11 ± 0.5
ATTCAAAAGATGTATACACACATGTGGATAATATAA [CACACA_site2443]	9.21 ± 0.48
AAAAGTTATAGACACACACACATATAAATATAGATT [CACACA_site6617]	9.57 ± 0.3

Sequence	gcPBM binding intensity (ln)
CATATTTGGAAACACACACACATATTTATATATATA [CACACA_site3569]	9.62 ± 0.38
TACATATTTTATAACTGTACTTTTTTATTATCCAAT [XGTACX_site5396]	8.71 ± 0.47
AATGTACAAATACGTACACACATATATATATATATA [CACACA_site1542]	10.1 ± 0.18
ATATGTTAAATTATTCGTACGTAAAAAAAAATGGAT [XGTACX_site3465]	8.81 ± 0.37
CATATACATAGACACACACACACATAAATAAATATA [CACACA_site6749]	9.91 ± 0.33
CATTATAAGAAACACACACACATATATATATATATA [CACACA_site1051]	10.2 ± 0.25
ACTCTCTTATATTAAACACACATATATATATGTATA [CACACA_site2703]	8.99 ± 0.42
ATATAACTTTTAAAAGCATGCAAATATTTACTCAAT [TGCATGCA_site396]	8.78 ± 0.45
ATAAAATCTTAATCAACAAACAAACAAAAAAAAAAT [CACACA_negctrl_site1161]	8.77 ± 0.48
ATTTTCTATTTTATTTGTACGTAATTTAATTTTTTT [XGTACX_site3609]	8.96 ± 0.53
TATACTTTATATATTTTGTATATATATTTTTTTTAT [TGCATGCA_negctrl_site530]	8.8 ± 0.48
AGAAAAAAAAAACACACACACACACCCTCAATATAA [CACACA_site39]	10.1 ± 0.11
ACTAAAAGGCTTAAATGTACATATTATATATATATA [XGTACX_site5897]	8.89 ± 0.42
AAAAAAAAAAAAAACACACACACACGCATAAATATA [CACACA_site6217]	9.95 ± 0.28
AACAAACACGGACACACACACACACTAGAATGATTA [CACACA_site5364]	10.2 ± 0.31
TTTGAGATAAAAGACTGTACTTAGAATGTATAAAAA [XGTACX_site203]	8.48 ± 0.6
ATTCATTCATATGTTACACACACACCCACCCATAAA [CACACA_site9066]	9.71 ± 0.23
TACATACATAAACACACACACACATATATATATATA [CACACA_site8953]	10.2 ± 0.23
GGGCATATAATATAAAGTACAGGACTATAAAAATAT [XGTACX_site4481]	8.86 ± 0.59
TTATTATTTTATAACACACACATATATATTATATCT [CACACA_site1434]	9.11 ± 0.35
GAATAAATTGTATTGTGTACATATAAAAGCATCTAA [XGTACX_site8271]	8.8 ± 0.4
CTATAAAAATATAATTGTACAAATTTTTATATCTTA [XGTACX_site7722]	8.35 ± 0.45
TATATATACATATACACACATACGTACATACATATA [CACACA_site3585]	9.13 ± 0.39
AAAAAAAAGAATTATTGTACAAAAGAACAATAAATA [XGTACX_site1368]	8.73 ± 0.57
